Screening data: PubChem, National Center for Advancing Translational Sciences (NCATS)
This is a sample that favours compounds with a hit; in the whole collection about 7.3% have one here.
FLuc modulator – inhibits or activates purified firefly luciferase, miR-21 counter-screen; P08659; purified FLuc, Km substrates, luminescence inhibition; Potency, µM (highest dose often 57.5 µM), most hits filed as inhibitors; 360,000 compounds, 6.9% hits; further: nearly all actives have a fitted effect of over 55% in size
Target sequence (P08659 whole entry, looked up): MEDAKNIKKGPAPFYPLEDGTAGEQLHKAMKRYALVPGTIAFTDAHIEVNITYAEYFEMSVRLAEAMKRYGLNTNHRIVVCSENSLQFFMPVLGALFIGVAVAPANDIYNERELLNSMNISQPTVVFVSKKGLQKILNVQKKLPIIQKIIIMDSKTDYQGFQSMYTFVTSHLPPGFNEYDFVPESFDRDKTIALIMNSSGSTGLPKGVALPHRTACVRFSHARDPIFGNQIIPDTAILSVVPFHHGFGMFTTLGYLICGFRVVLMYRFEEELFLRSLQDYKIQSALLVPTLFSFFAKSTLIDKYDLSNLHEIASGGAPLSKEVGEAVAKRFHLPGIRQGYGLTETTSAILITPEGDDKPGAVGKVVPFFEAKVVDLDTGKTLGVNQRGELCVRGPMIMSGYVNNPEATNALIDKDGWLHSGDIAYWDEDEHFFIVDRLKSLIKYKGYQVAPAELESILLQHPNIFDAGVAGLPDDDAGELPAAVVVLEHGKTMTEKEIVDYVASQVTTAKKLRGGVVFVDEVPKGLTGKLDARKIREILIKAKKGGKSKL
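Purified P. pyralis luciferase (10nM final) with 10uM D-luciferin and 10uM ATP (Km levels) in 50mM Tris acetate pH 7.5, 10mM Mg acetate, 0.01% Tween-20, 0.05% BSA; qHTS 6-point titration, ~60 µM downward; luminescence read.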
ELG1 genotoxic – genotoxicity induction in ELG1-luciferase HEK293T cells; HEK293T ELG1-luciferase reporter, luminescence, 16 h; Potency, µM (titrated, usually from 46 µM), usual class: activators; 330,000 compounds, 1.3% hits; further: nearly all actives have a fitted effect of over 60% in size
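After overnight (16 hr) compound treatment at 37 °C, ELG1-luciferase HEK293T cells were lysed with ONE-Glo; luminescence quantified 30 min later at room temperature.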
SMN2 splice enh – increases expression of the SMN2 splice variant. AID 1458. 210,000 compounds, 2.8% hits. Potency, µM (doses to about 46.1 µM), actives largely listed as activators. HEK293 SMN2-luciferase splicing reporter, luminescence, 30-36 h; further: nearly all actives have a fitted effect of over 55% in size
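qHTS luciferase splicing reporter: luminescence rises when SMN2 exon 7 is included in transfected HEK293 cells. Compound exposure lasted 30-36 h at 37C, with 4.5 mM final sodium butyrate as control, followed by a ONE-Glo read.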
NPC1 promoter act – activates the NPC1 promoter. Huh7 NPC1 promoter luciferase reporter, 24 h. Potency, µM (doses to about 9.22 µM), usual class: activators. 320,000 compounds, 2.4% hits. AID 485313; further: nearly all actives have a fitted effect of over 60% in size
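Cells: Huh7 expressing luciferase under the NPC1 promoter, 1500/well. Seeded 2 h, compound added, incubated 24 h at 37 °C. Luciferase reagent, 10 min ambient, then luminescence.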
KinaseGlo FLuc – Kinase-Glo luciferase inhibition (counter-screen); 200,000 compounds, 0.28% hits; AID 1379; Potency, µM (doses to about 38.3 µM), usual class: inhibitors; Q27757; Kinase-Glo luciferase, ATP luminescence, 8 min; further: nearly all actives have a fitted effect of over 60% in size
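Compounds were added to a substrate mix at pH 7.2 (50 mM imidazole, 10 uM ATP, within the enzyme's linear range), followed by Kinase-Glo detection reagent; luminescence was measured after 8 minutes at ambient temperature.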
Rab9 prom act – activators of Rab9 promoter; Huh7 Rab9 promoter-luciferase reporter, luminescence, 24 h; Potency, µM (titrated, usually from 9.22 µM), most hits filed as activators; 320,000 compounds, 2.8% hits; AID 485297; further: nearly all actives have a fitted effect of over 60% in size
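Steps: seed 1500 Huh7 Rab9-luc cells per well, rest 2 h at 37 °C; add compound in DMSO; incubate 24 h; add luciferase reagent, 10 min ambient; read luminescence.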
Hits are given with their value; n = inactive; u = inconclusive; x = no result given; [ ] = dose if it differs, or a comment. The call rests on the fitted dose curve; in most records, active means well fitted curve in the direction sought with a large enough effect; inconclusive means small, poorly fitted or top-dose-only effect, or another doubt; inactive means no such curve, though single readings can be large; an effect the other way counts as inactive or inconclusive.

SMILES	FLuc modulator	ELG1 genotoxic	SMN2 splice enh	NPC1 promoter act	KinaseGlo FLuc	Rab9 prom act
CCCCn1c(N)c(N(CC(C)C)C(=O)CCS(=O)(=O)c2ccc(C)cc2)c(=O)[nH]c1=O	n	n	x	n	x	n
COc1cc(Br)cc(/C=N/NC(=O)Cc2ccc(C(F)(F)F)cc2[N+](=O)[O-])c1O	n	n	n	n	n	n
COc1ccc(/C=N/NC(=O)c2ccc(COc3ccccc3Cl)o2)cc1	2.7µM	n	n	n	n	n
O=C(O)c1cccc(Nc2nc(N3CCOCC3)nc(N3CCOCC3)n2)c1	n	n	n	n	n	n
CN(C)c1ccc(C=C2C(=O)OC(C)(C)OC2=O)cc1	19µM	n	n	n	n	n
CCOC(=O)C1=C(C)NC(C)=C(C(=O)OCC)C1C(=O)OCC(=O)N1CCc2ccccc21	n	18µM	n	n	n	n
CCN(CC)C(=O)CSc1ncccc1-c1nc2ccccc2[nH]1	24µM	n	x	n	n	n
Cc1csc2c(=O)sc(NC(=O)c3ccco3)nc12	u	n	x	n	x	n
CC(=O)Nc1cccc(NC(=O)c2ccc3[nH]c(C)c(C)c3c2)c1	11µM	n	x	n	x	n
COC(=O)c1ccc(C=O)cc1	x	x	n	x	x	x
Cc1ccc(-n2cc(CNCCCN3CCCC3=O)c(-c3ccc(F)cc3)n2)cc1	u	n	x	n	n	n
CCc1ccc(-c2cc(C(=O)NN3CCOCC3)c3ccccc3n2)s1	7.57µM	n	n	n	n	n
C=C1c2ccccc2O[C@H](C(=O)OCC)[C@@H]1C1CCCCC1 (tested in a mixture with another compound)	x	x	x	x	n	x
CC(C)c1ccc(C(=O)CSc2ncn[nH]2)cc1	9.53µM	u	n	u	n	u
Cc1ccc(C(=O)OCC(=O)N2CCc3ccccc32)cc1	6µM	n	n	u	n	u
Cn1c2c(c(=O)[nH]c1=O)C(c1ccc(O)cc1)C1=C(N2)c2ccccc2C1=O (stereo not drawn)	17µM	n	n	n	n	n
c1ccc(Nc2nc3ccccc3o2)cc1	3µM	1.8µM	u	2µM	13µM	2.5µM
CCOC(=O)c1ccc(NC(=O)CN2c3ccccc3S(=O)(=O)c3ccccc32)cc1	n	x	x	x	x	x
CC(CO)(CO)N=Cc1cc(I)cc(I)c1O	x	x	n[9.22 µM]	x	n[7.66 µM]	x
CC(=O)c1cccc(OCc2cc(C(=O)N3C[C@@H](C)O[C@@H](C)C3)no2)c1	15µM	u	x	u	x	u
Cc1ccccc1C(=O)Nc1ccc(C(=O)OCc2cc(=O)n3c4c(sc3n2)CCCC4)cc1	n	x	x	x	x	x
CCCCOC(=O)c1ccc(NC(=O)Cc2coc3c(C)c(C)ccc23)cc1	n	x	n	x	x	x
CC(C)c1ccc(Nc2c(-c3ccco3)nc3ccccn23)cc1	24µM	x	u	x	x	x
COc1cc(NS(=O)(=O)c2cnc(N)nc2)cc(OC)c1	n	x	x	x	x	x
COc1ccc(Cl)cc1NC(=O)CSc1nc(-c2ccco2)cc(C(F)(F)F)n1	n	x	n	x	x	x
SMILES	FLuc modulator	ELG1 genotoxic	SMN2 splice enh	NPC1 promoter act	KinaseGlo FLuc	Rab9 prom act
Cc1cccc(N=C2N=C(N)c3ccccc32)c1	n	n	n	n	n	n
O=C(Oc1ccccc1C(=O)Nc1ccccc1)c1ccc(Br)c([N+](=O)[O-])c1	15µM	n	n	n	n	n
Cc1ccc(C(=O)OCC(=O)N2CCCc3ccccc32)cc1C	n	n	x	n	x	n
COc1ccc(/C(N)=N/OC(=O)c2cccc([N+](=O)[O-])c2C)cc1	16.9µM	u	n	n	n	n
CCOc1ccc2nc(N(Cc3cccnc3)C(=O)c3ccco3)sc2c1	17µM	x	x	x	x	x
COc1ccc(C(=O)Nc2ccc(C(=O)Nc3cccnc3)cc2)cc1	n	u	x	n	x	n
COc1cccc(/C=N/NC(=O)CSc2nnc(C)n2-c2ccccc2)c1O	16.9µM	n	n	n	n	n
O=C(N/N=C/c1cc2c3c(c1O)CCCN3CCC2)c1ccccc1O	24µM	n	n	n	n	n
COc1ccccc1OCc1nc(-c2cccc([N+](=O)[O-])c2)no1	n	n	n	n	n	n
CC1(C)Cc2nc3sc4c(N(CCO)CCO)nnnc4c3cc2CO1	u	n	n	n	n	n
CCOc1ccc(NC(=O)c2nccnc2CO)cc1	9.5µM	u	8.9µM	1.4µM	7.9µM	2.8µM
O=C(CSc1ncc(S(=O)(=O)c2ccc(Cl)cc2)c(=O)[nH]1)Nc1ccc2c(c1)OCCO2	12µM	x	n	x	x	x
Cc1ccc(Nc2nc(C)cc(C)n2)c(Br)c1	21µM	n	n	n	n	n
COc1cccc(C(=O)O/N=C(\N)c2ccncc2)c1	1.35µM	u	n	u	n	n
CC(c1ccon1)N(C)C(=O)CCc1nnc(Cc2ccc(-c3ccccc3)cc2)o1 (stereo not drawn)	u	n	x	n	n	n
CCN(CC)C(=S)SCC(=O)c1ccccc1	12µM	u	13µM	2.2µM	n	2.8µM
CCC(=O)Nc1ccc2c(c1)ncn2C	n	n	n	n	n	n
c1ccc(CN2COc3c(ccc4c5c(ccc34)CN(Cc3ccccc3)CO5)C2)cc1	x	x	n[9.22 µM]	x	n[7.66 µM]	x
COC(=O)CCn1nnc(-c2ccc(C)cc2)n1	16.9µM	u	n	n	n	n
CCCCCCCCCCCCCCCCCC(=O)NCC(COP(=O)([O-])OCC[N+](C)(C)C)OCC (stereo not drawn)	x	x	n	n	n	n
COc1ccc(CCN2CCC(CNC(=O)c3cnn(-c4ccc(C)cc4)c3C3CCN(C(=O)OC(C)(C)C)CC3)CC2)cc1	n	x	x	x	x	x
O=C(NCCCN1CCN(c2cccc(Cl)c2)CC1)c1cnn(-c2ccc(F)cc2)c1-n1cccc1	n	x	x	x	x	x
COC(=O)c1ccc2c(c1O)C(=O)c1ccccc1C2=O	8.5µM	u	n	n	n	n
COc1ccc(NC(=O)Nc2c[nH]c(=O)[nH]c2=O)c(OC)c1	n	x	x	x	x	x
Cc1ccccc1SCCNC(=O)c1ccccc1Br	24µM	n	n	n	n	u
SMILES	FLuc modulator	ELG1 genotoxic	SMN2 splice enh	NPC1 promoter act	KinaseGlo FLuc	Rab9 prom act
CCc1ccccc1NC(=O)Nc1nnc(N(C)Cc2ccccc2)s1	n	x	x	x	x	x
COC(=O)Cc1ccc(OCc2ccc(Cl)nc2)cc1	15µM	u	x	2.5µM	x	u
CCOc1ccccc1/C=N/NC(=O)c1ccc(Cn2cc([N+](=O)[O-])cn2)o1	n	n	n	n	n	n
Cc1cc(OCC(=O)Nc2cccc(S(=O)(=O)N3CCCCC3)c2)ccc1Cl	6.75µM	n	x	n	x	n
CCc1ccc(NC(=O)CN(c2ccc(Cl)cc2)S(=O)(=O)c2ccsc2C(=O)OC)cc1	n	x	x	x	x	x
CCOc1ccc(N2CC(C(=O)NCCc3ccccc3)CC2=O)cc1 (stereo not drawn)	n	n	x	n	x	n
O=c1c2oc3ccccc3c2n(Cc2cccc(F)c2)c(=O)n1Cc1ccco1	n	x	x	x	x	x
CCNC(=O)c1ccc(C23CC4CC(CC(C4)C2)C3)o1	13µM	n	n	n	n	n
